The test in a line: chemical genetic growth profiling, strain panel (AID 1159580).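 Further: tested at 20 µM; growth read once vehicle control cultures reached saturation at 30 °C; 1 = growth at the plate median or of vehicle wells; lower values mean less growth of the strain.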 The note with it: growth OD.
The mark [1] stands for this setting: S. cerevisiae deletion strains, locus YHR030C, strain SLT2, active compounds read low.

Among all 5,500 compounds or so, about 2,000 (36%) were called active. Roughly 18% stayed inconclusive and do not appear here. The list shows a part of the results. Unmarked numbers belong to inactive results. No stated cut-off is given here; in the data, active means normalized growth mostly below about 0.91 (no sharp cut-off); inconclusive means no clear call, values can overlap the other calls; inactive means mostly above about 0.92.

For the compound `CCSCCC(N)C(=O)O` (stereo unspecified), the normalized growth was 1.06 under setting [1]; 1.05 (S. cerevisiae deletion strains, locus YHR079C, strain IRE1, active compounds read low); 1.04 (S. cerevisiae deletion strains, locus YJL095W, strain BCK1, active compounds read low); 1.01 (S. cerevisiae deletion strains, locus YJR066W, strain TOR1, active compounds read low); 1.04 (S. cerevisiae deletion strains, locus YLR113W, strain HOG1, active compounds read low); 1.02 (S. cerevisiae deletion strains, locus YNL183C, strain NPR1, active compounds read low). The normalized growth (S. cerevisiae deletion strains, locus YOR231W, strain MKK1, active compounds read low) was 1.03 and the normalized growth (S. cerevisiae deletion strains, locus YPL256C, strain CLN2, active compounds read low) was 1.05.

Consider `COc1ccc(CNc2ccccc2-c2nc3ccccc3[nH]2)cc1`, for which the normalized growth is 0.967 (S. cerevisiae deletion strains, locus YAL013W, strain DEP1, active compounds read low); 0.944 (S. cerevisiae deletion strains, locus YBR229C, strain ROT2, active compounds read low); 0.941 (S. cerevisiae deletion strains, locus YCL061C, strain MRC1, active compounds read low); 0.937 (S. cerevisiae deletion strains, locus YDL101C, strain DUN1, active compounds read low); 0.87 (active) (S. cerevisiae deletion strains, locus YDL134C, strain PPH21, active compounds read low); 0.934 (S. cerevisiae deletion strains, locus YDR150W, strain NUM1, active compounds read low). Also, the normalized growth is 0.861 (active) (S. cerevisiae deletion strains, locus YEL061C, strain CIN8, active compounds read low); 0.952 (S. cerevisiae deletion strains, locus YGR078C, strain PAC10, active compounds read low); 0.95 (S. cerevisiae deletion strains, locus YGR229C, strain SMI1, active compounds read low); 0.431 (active) under setting [1]; 0.92 (S. cerevisiae deletion strains, locus YHR087W, strain rtc3, active compounds read low); 0.978 (S. cerevisiae deletion strains, locus YJL187C, strain SWE1, active compounds read low). For the same compound, the normalized growth runs as follows: (S. cerevisiae deletion strains, locus YJR043C, strain POL32, active compounds read low) 0.957; (S. cerevisiae deletion strains, locus YJR075W, strain HOC1, active compounds read low) 0.937; (S. cerevisiae deletion strains, locus YKL190W, strain CNB1, active compounds read low) 0.881 (active); (S. cerevisiae deletion strains, locus YLR039C, strain RIC1, active compounds read low) 0.529 (active); (S. cerevisiae deletion strains, locus YLR058C, strain SHM2 (second series), active compounds read low) 0.956; (S. cerevisiae deletion strains, locus YLR085C, strain ARP6, active compounds read low) 0.514 (active). Also, the normalized growth runs as follows: (S. cerevisiae deletion strains, locus YLR262C, strain YPT6, active compounds read low) 0.648 (active); (S. cerevisiae deletion strains, locus YML094W, strain GIM5, active compounds read low) 0.882; (S. cerevisiae deletion strains, locus YMR219W, strain ESC1, active compounds read low) 0.983; (S. cerevisiae deletion strains, locus YMR263W, strain SAP30, active compounds read low) 0.948; (S. cerevisiae deletion strains, locus YMR307W, strain GAS1, active compounds read low) 0.52 (active); (S. cerevisiae deletion strains, locus YNL128W, strain TEP1, active compounds read low) 0.917. For the same compound, the normalized growth is 0.959 (S. cerevisiae deletion strains, locus YNL153C, strain GIM3, active compounds read low); 0.789 (active) (S. cerevisiae deletion strains, locus YNL298W, strain CLA4 (second series), active compounds read low); 0.978 (S. cerevisiae deletion strains, locus YNL322C, strain KRE1, active compounds read low); 0.867 (active) (S. cerevisiae deletion strains, locus YNR030W, strain Alg12, active compounds read low); 0.57 (active) (S. cerevisiae deletion strains, locus YOL006C, strain TOP1, active compounds read low); 0.797 (S. cerevisiae deletion strains, locus YPL055C, strain LGE1, active compounds read low). Further, the normalized growth is 0.818 (active) (S. cerevisiae deletion strains, locus YPL241C, strain CIN2, active compounds read low); 0.498 (active) (S. cerevisiae deletion strains, locus YPR135W, strain CTF4, active compounds read low); 0.881 (active) (S. cerevisiae strains, strain wild type, active compounds read low).

Source of the values: PubChem BioAssay AID1159580 (chemical genetic matrix, 2015).
